Reference: PubChem BioAssay
Active and inactive are the calls of the source.

Key:
[1] = target: Albumin (Bos taurus) (UniProt P02769); experiment: compounds binding labelled BSA control protein – biochemical, small-molecule microarray, Alexa647 label, 635/667 nm fluorescence, artefact control for SMM control protein annotation, profiling panel (AID 1118); details: BSA-A647 binding, fluorescence 635 nm, higher = more signal;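 also: score merges 667 nm emission intensity and signal-to-noise per printed compound spot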
[2] = probe aXIP binding to arrayed compounds – biochemical, NeuroSMM set, 635/667 nm fluorescence, primary screen (AID 1119); details: small-molecule microarray, higher = more signal, called active from +8 up or from −8 down;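 also: probe is the protein aXip251-270 applied at 1 µg/mL to compound-printed slides; binding of probe to printed compounds measured as 667 nm fluorescence plus signal to noise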
[3] = probe aNOTCH3 binding on compound microarray – biochemical, small-molecule microarray, 635/667 nm fluorescence, primary screen (AID 1120); details: higher = more signal;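 also: probe is a biotin-tagged antibody raised against NOTCH3 rather than NOTCH3 protein; score merges spot fluorescence near 667 nm with spot signal to noise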
[4] = probe aNOTCH2 binding on compound microarray – biochemical, small-molecule microarray, 635/667 nm fluorescence, primary screen (AID 1121); details: higher = more signal;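 also: score merges feature fluorescence read at 667 nm with its signal to noise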
[5] = target: Carbonic anhydrase 2 (Homo sapiens) (UniProt P00918); experiment: compounds binding carbonic anhydrase 2 – biochemical, small-molecule microarray, Alexa647-labelled CAII, profiling panel (AID 1122); details: CAII-A647 binding fluorescence, higher = more signal
[6] = COS7 lysate on small-molecule microarray, probe aHis, 635 nm (AID 1123); details: COS7 cell lysate, fluorescence, higher = more signal;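 also: z-score combines 667nm fluorescence intensity with signal-to-noise per printed compound spot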
[7] = probe aLAP1 signal on lysate-treated microarray – cell lysate, small-molecule microarray, COS7 lysate, primary screen (AID 1124); details: probe aLAP1, fluorescence, higher = more signal;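 also: lysate comes from COS7 cells expressing LAP1 and is applied at 0.3 µg/mL; score merges spot fluorescence near 667 nm with signal-to-noise over triplicate slides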
[8] = tested on: Sam68 (KHDRBS1); experiment: compounds binding KHDRBS1 protein – biochemical, small-molecule microarray, 635 nm fluorescence, primary screen (AID 1125); details: higher = more signal;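 also: score merges 667 nm channel intensity with signal to noise over triplicate slides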
[9] = tested on: Chordin-like protein 2 (CHRDL2); experiment: compounds binding chordin-like 2 – biochemical, small-molecule microarray, 635 nm fluorescence, primary screen (AID 1126); details: fluorescence 635 nm, higher = more signal;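 also: printed compound slides probed with Chrdl2 protein at 4 µg/mL for 1 h at 4 C; score merges 667 nm emission intensity with signal to noise over three replicate slides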
[10] = target: Concanavalin-A (Canavalia ensiformis) (UniProt P02866); experiment: compounds binding concanavalin A lectin – biochemical, small-molecule microarray, Alexa647 label, 635 nm, artefact control for SMM control protein annotation, primary screen (AID 1127); details: ConA-A647 binding fluorescence, higher = more signal;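 also: z combines 667 nm emission intensity with signal-to-noise across three replicate slides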
[11] = compounds binding Alexa647 anti-His antibody – biochemical, small-molecule microarray, 635 nm fluorescence, artefact control for SMM control protein annotation, primary screen (AID 1128); details: higher = more signal;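 also: score merges feature fluorescence with signal-to-noise for each printed compound spot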
[12] = tested on: Human papillomavirus type 1a E7 protein (residues 1-88); experiment: HPV1a E7 small-molecule binders, primary screen, biochemical, small-molecule microarray, residues 1-88, 635 nm (AID 1129); details: small-molecule microarray binding, fluorescence 635 nm; higher = more signal
[13] = target: Focal adhesion kinase 1 (Homo sapiens) (UniProt Q05397); experiment: PTK2 protein binding on printed compound slides – biochemical, small-molecule microarray, 635/667 nm fluorescence, BSA, DTT, primary screen (AID 1130); details: 635 nm fluorescence, higher = more signal;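 also: composite of spot emission at 667 nm and signal to noise over triplicate slides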
[14] = tested on: Fibrinogen (Alexa647-labelled); experiment: Alexa647-fibrinogen binding to printed small molecules – biochemical, small-molecule microarray, 635/667 nm fluorescence, artefact control for SMM control-protein annotation, profiling panel (AID 1131); details: fibrinogen-A647 binding fluorescence, higher = more signal;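 also: z-score merges 667 nm fluorescence with per-spot signal-to-noise over triplicate slides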
[15] = target: Follistatin (Homo sapiens) (UniProt P19883); experiment: FST protein binding to printed compounds – biochemical, small-molecule microarray, 635/667 nm fluorescence, primary screen (AID 1132); details: 635 nm fluorescence, higher = more signal
[16] = target: Fibroblast growth factor 2 (Homo sapiens) (UniProt P09038); experiment: basic fibroblast growth factor binding to printed compounds – biochemical, small-molecule microarray, 635/667 nm fluorescence, primary screen (AID 1133); details: FGF2, fluorescence 635/667, higher = more signal
[17] = JC-1 mitochondrial potential readout, lung cancer cells – cell-based, A549, JC-1 fluorescence, basal, 24 h, 100 nL, profiling panel (AID 1138); details: higher = more signal;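 also: A549 lung adenocarcinoma cells under basal conditions with no added stimulus; test concentration not given here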
[18] = tested on: Lefty1; experiment: Lefty1 protein binding to printed compounds – biochemical, small-molecule microarray, 635/667 nm fluorescence, primary screen (AID 1139); details: fluorescence 635/667, higher = more signal
[19] = tested on: wheat germ agglutinin (Triticum aestivum), Alexa647-labelled; experiment: Alexa647-WGA lectin binding to printed small molecules – biochemical, small-molecule microarray, 635/667 nm fluorescence, artefact control for SMM control-protein annotation, profiling panel (AID 1140); details: WGA-A647 binding, 635 nm fluorescence, higher = more signal;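 also: score merges 667 nm feature emission with signal to noise over triplicate slides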
[20] = target: Luciferin 4-monooxygenase (Photinus pyralis) (UniProt P08659); experiment: inhibition of purified Photinus pyralis luciferase – biochemical, luminescence, purified enzyme, 2006 set, primary screen (AID 1141); details: purified firefly luciferase, SteadyGlo luminescence, 30 min; higher = more signal, called active from +8 up or from −8 down;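 also: cell-free assay with purified firefly luciferase at 100 ng per well in PBS; test concentration not given here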
Chain of Luciferin 4-monooxygenase (Photinus pyralis) (P08659 whole entry, looked up): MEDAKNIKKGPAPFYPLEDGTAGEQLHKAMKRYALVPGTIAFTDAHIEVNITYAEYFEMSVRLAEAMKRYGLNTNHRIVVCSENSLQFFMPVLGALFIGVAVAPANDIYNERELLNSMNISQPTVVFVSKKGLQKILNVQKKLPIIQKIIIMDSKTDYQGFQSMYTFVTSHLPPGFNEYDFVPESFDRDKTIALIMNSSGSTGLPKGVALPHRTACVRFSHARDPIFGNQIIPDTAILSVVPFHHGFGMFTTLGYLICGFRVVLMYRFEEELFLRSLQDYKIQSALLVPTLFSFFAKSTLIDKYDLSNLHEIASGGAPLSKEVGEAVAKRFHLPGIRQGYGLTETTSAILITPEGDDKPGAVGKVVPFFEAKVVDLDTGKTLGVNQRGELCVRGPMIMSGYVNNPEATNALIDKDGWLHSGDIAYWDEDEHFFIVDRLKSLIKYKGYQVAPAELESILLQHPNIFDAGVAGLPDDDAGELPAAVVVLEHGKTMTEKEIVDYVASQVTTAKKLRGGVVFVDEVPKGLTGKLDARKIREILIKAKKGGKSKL

Chain of Follistatin (Homo sapiens) (P19883 whole entry, looked up): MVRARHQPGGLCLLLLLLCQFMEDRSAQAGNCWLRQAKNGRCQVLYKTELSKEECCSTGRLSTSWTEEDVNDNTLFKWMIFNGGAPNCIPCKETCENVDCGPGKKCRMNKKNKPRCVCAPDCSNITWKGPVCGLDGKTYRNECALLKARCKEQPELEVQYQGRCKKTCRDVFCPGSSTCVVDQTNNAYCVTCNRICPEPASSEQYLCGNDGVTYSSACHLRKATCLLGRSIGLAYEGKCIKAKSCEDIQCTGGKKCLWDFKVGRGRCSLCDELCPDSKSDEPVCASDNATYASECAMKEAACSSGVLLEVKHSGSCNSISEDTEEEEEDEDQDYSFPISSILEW
Chain of Focal adhesion kinase 1 (Homo sapiens) (Q05397 whole entry, looked up): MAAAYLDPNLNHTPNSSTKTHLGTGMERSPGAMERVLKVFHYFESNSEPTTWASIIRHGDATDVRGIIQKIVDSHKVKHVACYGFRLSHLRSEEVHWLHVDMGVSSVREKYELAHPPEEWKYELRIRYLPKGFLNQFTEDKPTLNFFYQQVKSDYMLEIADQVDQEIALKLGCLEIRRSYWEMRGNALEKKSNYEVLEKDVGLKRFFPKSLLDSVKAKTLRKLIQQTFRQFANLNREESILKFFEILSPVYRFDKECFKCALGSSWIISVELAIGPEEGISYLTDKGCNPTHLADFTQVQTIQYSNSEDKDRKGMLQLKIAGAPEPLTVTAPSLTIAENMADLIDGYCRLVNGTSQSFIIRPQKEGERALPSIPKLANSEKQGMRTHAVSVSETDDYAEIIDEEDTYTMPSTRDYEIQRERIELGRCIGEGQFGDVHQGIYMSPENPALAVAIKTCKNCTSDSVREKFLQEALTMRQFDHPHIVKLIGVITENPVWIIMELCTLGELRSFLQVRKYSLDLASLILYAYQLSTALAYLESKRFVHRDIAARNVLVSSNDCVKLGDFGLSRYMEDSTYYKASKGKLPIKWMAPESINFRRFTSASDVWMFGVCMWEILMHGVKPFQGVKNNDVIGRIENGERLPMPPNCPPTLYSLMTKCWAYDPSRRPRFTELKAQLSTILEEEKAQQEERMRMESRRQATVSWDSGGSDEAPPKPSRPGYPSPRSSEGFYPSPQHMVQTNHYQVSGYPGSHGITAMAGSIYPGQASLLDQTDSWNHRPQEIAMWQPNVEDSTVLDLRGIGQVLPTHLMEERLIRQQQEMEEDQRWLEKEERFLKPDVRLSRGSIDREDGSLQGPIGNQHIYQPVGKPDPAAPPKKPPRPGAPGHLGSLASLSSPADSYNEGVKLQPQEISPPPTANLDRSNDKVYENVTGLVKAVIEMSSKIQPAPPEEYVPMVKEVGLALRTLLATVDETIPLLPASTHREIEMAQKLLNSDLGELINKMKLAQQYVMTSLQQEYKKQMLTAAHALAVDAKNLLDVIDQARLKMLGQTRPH
Chain of Concanavalin-A (Canavalia ensiformis) (P02866 whole entry, looked up): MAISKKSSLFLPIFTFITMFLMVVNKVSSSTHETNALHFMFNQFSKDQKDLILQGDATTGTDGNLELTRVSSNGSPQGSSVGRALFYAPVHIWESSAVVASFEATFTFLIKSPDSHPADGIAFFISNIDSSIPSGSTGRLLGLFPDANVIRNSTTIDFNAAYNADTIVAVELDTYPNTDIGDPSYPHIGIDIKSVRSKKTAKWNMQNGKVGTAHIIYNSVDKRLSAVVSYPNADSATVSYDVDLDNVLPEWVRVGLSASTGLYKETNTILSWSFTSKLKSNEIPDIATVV
Chain of Fibroblast growth factor 2 (Homo sapiens) (P09038 whole entry, looked up): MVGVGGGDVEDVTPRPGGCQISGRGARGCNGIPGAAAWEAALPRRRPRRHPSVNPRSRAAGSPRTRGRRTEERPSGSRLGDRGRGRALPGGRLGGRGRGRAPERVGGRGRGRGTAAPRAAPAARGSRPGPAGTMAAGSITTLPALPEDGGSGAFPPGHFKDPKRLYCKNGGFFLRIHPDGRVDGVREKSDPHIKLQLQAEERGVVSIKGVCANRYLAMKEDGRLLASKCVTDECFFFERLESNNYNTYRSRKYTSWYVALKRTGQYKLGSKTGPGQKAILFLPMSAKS
Chain of Albumin (Bos taurus) (P02769 whole entry, looked up): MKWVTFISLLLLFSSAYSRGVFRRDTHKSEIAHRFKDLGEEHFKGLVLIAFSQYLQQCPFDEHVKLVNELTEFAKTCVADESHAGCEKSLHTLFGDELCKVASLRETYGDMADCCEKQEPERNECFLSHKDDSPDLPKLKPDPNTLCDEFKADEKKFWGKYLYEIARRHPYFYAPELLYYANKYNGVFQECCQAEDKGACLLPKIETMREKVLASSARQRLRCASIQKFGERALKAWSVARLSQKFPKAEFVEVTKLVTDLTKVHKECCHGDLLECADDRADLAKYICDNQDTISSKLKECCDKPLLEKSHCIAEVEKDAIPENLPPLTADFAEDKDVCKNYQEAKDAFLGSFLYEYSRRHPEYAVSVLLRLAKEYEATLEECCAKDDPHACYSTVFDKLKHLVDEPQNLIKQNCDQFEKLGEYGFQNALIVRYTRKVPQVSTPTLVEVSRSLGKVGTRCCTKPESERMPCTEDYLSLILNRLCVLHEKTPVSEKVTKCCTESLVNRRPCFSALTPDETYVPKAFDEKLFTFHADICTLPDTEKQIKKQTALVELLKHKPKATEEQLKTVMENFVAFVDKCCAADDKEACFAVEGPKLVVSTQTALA

C=CC[C@@]1(C(=O)NCc2ccccc2)N=C(c2ccc(OCCCO)cc2)O[C@@H]1c1ccccc1
composite z-score [1]: 0.864
composite Z-score [2]: 0.118 (inactive)
composite z-score [3]: 0.0762
composite z-score [4]: -0.061
composite z-score [5]: 0.493
composite z-score [6]: 2.56
composite z-score [7]: 0.268
composite z-score [8]: 0.966
composite z-score [9]: -0.353
composite z-score [10]: 0.454
composite z-score [11]: 1.11
composite z-score [12]: 1.16
composite z-score [13]: 0.997
composite z-score [14]: -0.017
composite z-score [15]: -0.646
composite z-score [16]: -1.1
z-score [17]: 0.215
composite z-score [18]: -0.865
composite z-score [19]: 0.539
z-score [20]: -1.05 (inactive)

O=C1O[C@H](c2ccccc2)[C@H](c2ccccc2)N2[C@H]1[C@@H](C(=O)Nc1nc3ccccc3s1)[C@]1(C(=O)Nc3ccc(C#CCCO)cc31)[C@H]2c1ccccc1OCCO
composite z-score [1]: 0.596
composite Z-score [2]: 0.231 (inactive)
composite z-score [3]: 0.0695
composite z-score [4]: -0.0155
composite z-score [5]: 0.671
composite z-score [6]: 2.43
composite z-score [7]: 0.849
composite z-score [8]: 1.31
composite z-score [9]: -0.0204
composite z-score [10]: 1.18
composite z-score [11]: 1.42
composite z-score [12]: 1.2
composite z-score [13]: 0.705
composite z-score [14]: 0.89
composite z-score [15]: 1.09
composite z-score [16]: 0.479
z-score [17]: -1.93
composite z-score [18]: 0.287
composite z-score [19]: 1.3
z-score [20]: -1.14 (inactive)

C=C(C(=O)CC[C@@H](OC(C)=O)c1ccccc1OCCO)C(C)C
composite z-score [1]: -0.952
composite Z-score [2]: 0.222 (inactive)
composite z-score [3]: -0.0647
composite z-score [4]: -0.167
composite z-score [5]: 0.664
composite z-score [6]: -0.152
composite z-score [7]: -0.0507
composite z-score [8]: -0.247
composite z-score [9]: -0.38
composite z-score [10]: -0.779
composite z-score [11]: 0.138
composite z-score [12]: -1.28
composite z-score [13]: -0.485
composite z-score [14]: -0.314
composite z-score [15]: 0.164
composite z-score [16]: 0.398
z-score [17]: 1.29
composite z-score [18]: 0.342
composite z-score [19]: -0.242
z-score [20]: -1.35 (inactive)

COCCCNC(=O)[C@@]1(Cc2ccccc2CN=[N+]=[N-])COC(c2ccc(OCCCO)cc2)=N1
composite z-score [1]: 0.922
composite Z-score [2]: 0.536 (inactive)
composite z-score [3]: 0.248
composite z-score [4]: 0.0261
composite z-score [5]: 0.673
composite z-score [6]: 2.83
composite z-score [7]: 0.413
composite z-score [8]: 1.3
composite z-score [9]: -2.16
composite z-score [10]: 1.13
composite z-score [11]: 2.69
composite z-score [12]: 1.21
composite z-score [13]: 0.759
composite z-score [14]: 0.479
composite z-score [15]: 0.186
composite z-score [16]: -0.742
z-score [17]: 1.79
composite z-score [18]: -0.713
composite z-score [19]: 1.03
z-score [20]: -1.59 (inactive)

NC(=O)N1C(=O)C2C(C1=O)C1C=C(c3ccc(CO)cc3)C2C(C2CC2)N1Cc1cc2c(cc1Br)OCO2 (stereo not given)
composite z-score [1]: 0.585
composite Z-score [2]: 0.219 (inactive)
composite z-score [3]: -0.0377
composite z-score [4]: -0.0745
composite z-score [5]: 0.762
composite z-score [6]: 1.32
composite z-score [7]: -0.421
composite z-score [8]: 0.61
composite z-score [9]: -0.312
composite z-score [10]: 0.574
composite z-score [11]: 2.29
composite z-score [12]: 0.066
composite z-score [13]: 0.138
composite z-score [14]: 0.157
composite z-score [15]: 0.197
composite z-score [16]: -0.149
z-score [17]: 1.96
composite z-score [18]: 0.828
composite z-score [19]: 0.216
z-score [20]: -2.17 (inactive)

CC(C)C[C@@H]1NC(=O)[C@@]23C(=O)N[C@@H](Cc4ccccc4)C2[C@H](C)[C@@]2(C)O[C@H]2C3/C=C/C/C=C\CNC(=O)[C@H](Cc2ccccc2)NC1=O (stereo not given in full)
composite z-score [1]: 0.533
composite Z-score [2]: 0.376 (inactive)
composite z-score [3]: -0.0881
composite z-score [4]: -0.128
composite z-score [5]: 0.848
composite z-score [6]: 0.138
composite z-score [7]: 0.379
composite z-score [8]: 0.456
composite z-score [9]: -0.0794
composite z-score [10]: 0.313
composite z-score [11]: 2.15
composite z-score [12]: 0.284
composite z-score [13]: -0.0582
composite z-score [14]: 0.894
composite z-score [15]: 0.515
composite z-score [16]: 0.31
z-score [17]: 1.22
composite z-score [18]: 0.321
composite z-score [19]: 0.994
z-score [20]: -0.755 (inactive)

CC(C)CNC(=O)[C@@H]1c2ccccc2C(=O)N(Cc2ccc(OC(F)(F)F)cc2)[C@H]1c1ccc(CO)cc1
composite z-score [1]: 0.0335
composite Z-score [2]: 0.465 (inactive)
composite z-score [3]: 0.0813
composite z-score [4]: 0.0081
composite z-score [5]: 0.572
composite z-score [6]: 2.36
composite z-score [7]: 0.0712
composite z-score [8]: 1.3
composite z-score [9]: -0.0181
composite z-score [10]: 1.07
composite z-score [11]: 1.31
composite z-score [12]: 1.19
composite z-score [13]: 1.04
composite z-score [14]: 0.647
composite z-score [15]: 1.34
composite z-score [16]: 1.09
z-score [17]: 0.71
composite z-score [18]: 1.52
composite z-score [19]: 0.75
z-score [20]: -1.25 (inactive)

NCCCCCNC(=O)[C@H]1C[C@H]2C(=O)NCC(=O)N2[C@H]1c1ccc(O)cc1
composite z-score [1]: 1.06
composite Z-score [2]: 0.696 (inactive)
composite z-score [3]: 0.0596
composite z-score [4]: -0.105
composite z-score [5]: 0.685
composite z-score [6]: 1.08
composite z-score [7]: 0.521
composite z-score [8]: 1.29
composite z-score [9]: 1.14
composite z-score [10]: 1.22
composite z-score [11]: 2.54
composite z-score [12]: 1.19
composite z-score [13]: 0.366
composite z-score [14]: 0.97
composite z-score [15]: 1.48
composite z-score [16]: 1.75
z-score [17]: 0.68
composite z-score [18]: 1.69
composite z-score [19]: 1.3
z-score [20]: -1.04 (inactive)

CC(C)(C)OC(=O)CC[C@]1(C(=O)NCc2ccccc2)N=C(c2ccc(OCCCO)cc2)O[C@H]1c1ccccc1N=[N+]=[N-]
composite z-score [1]: 1
composite Z-score [2]: -0.286 (inactive)
composite z-score [3]: 0.197
composite z-score [4]: 0.0272
composite z-score [5]: 0.498
composite z-score [6]: 2.97
composite z-score [7]: 0.521
composite z-score [8]: 1.34
composite z-score [9]: -0.0443
composite z-score [10]: 1.16
composite z-score [11]: 2.59
composite z-score [12]: 1.25
composite z-score [13]: 0.245
composite z-score [14]: 1.01
composite z-score [15]: 1.42
composite z-score [16]: 1.3
z-score [17]: 0.566
composite z-score [18]: 0.459
composite z-score [19]: 1.42
z-score [20]: -9.8 (active)

C=C(COC)C(=O)CC[C@H](OC(=O)c1ccccc1-c1ccccc1C(=O)O)c1ccccc1OCCO
composite z-score [1]: -0.714
composite Z-score [2]: 1.42 (inactive)
composite z-score [3]: -0.0881
composite z-score [4]: -0.126
composite z-score [5]: 0.59
composite z-score [6]: 0.125
composite z-score [7]: 0.283
composite z-score [8]: 0.452
composite z-score [9]: -0.0006
composite z-score [10]: 0.7
composite z-score [11]: -0.307
composite z-score [12]: 0.536
composite z-score [13]: -0.203
composite z-score [14]: -0.591
composite z-score [15]: 0.905
composite z-score [16]: 0.855
z-score [17]: 0.904
composite z-score [18]: 0.655
composite z-score [19]: -0.179
z-score [20]: -3.05 (inactive)

[N-]=[N+]=Nc1ccccc1[C@H]1OC(c2ccc(OCCCO)cc2)=N[C@@]1(Cc1ccccc1)C(N)=O
composite z-score [1]: 0.869
composite Z-score [2]: 0.382 (inactive)
composite z-score [3]: 0.416
composite z-score [4]: 0.0521
composite z-score [5]: 0.623
composite z-score [6]: 0.798
composite z-score [7]: 0.577
composite z-score [8]: 1.31
composite z-score [9]: -0.751
composite z-score [10]: 1.16
composite z-score [11]: 2.59
composite z-score [12]: 1.21
composite z-score [13]: 0.0957
composite z-score [14]: 0.997
composite z-score [15]: 1.32
composite z-score [16]: 0.479
z-score [17]: 1.5
composite z-score [18]: 0.97
composite z-score [19]: 1.37
z-score [20]: -12.6 (active)
